Data on 35 molecules can be found in PubChem BioAssay (NCI).

The panel holds about 83,000 compounds, 20% with a hit somewhere; the sample as a whole holds those more often.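 Assay: single dose, 48 h. Readout: percent growth (0 = no net growth; negative = cell death). Active: <10.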 Unmarked numbers belong to inactive results. Active and inactive are the calls of the source.

The subject of this assay is HCC-2998 colon. Description: NCI-60 one-dose screen, 48 h (100 = growth as untreated, 0 = no growth, -100 = all killed). The following applies: 10 µM.
Consider `COc1cc(/C=C/C(=O)c2ccc(C(F)(F)F)cc2)ccc1Oc1nc(Nc2ccc(F)cc2)nc(N(C)C)n1`, for which the growth is 97.9%. `Cc1ccc(/C=C/C(=O)c2ccc(NC(=O)CSc3nnc(-c4c[nH]c5ccccc45)n3-c3ccccc3)cc2)c(C)c1`: the growth is 74.1%.

Turning to `N#Cc1c(-c2ccc(Cl)cc2)cc(-c2ccccc2)nc1OCc1ccccc1`, the growth is 95%.

With `Nc1nnc(-c2c[nH]c3ncccc23)c(-c2c[nH]c3ccc(Br)cc23)n1`, the growth is 74.5%.

As to `CC(=O)OC[C@@]1(C)C2CC[C@]3(C)C(CC=C4C5CC(C)(C)CC[C@]5(C(=O)Nc5ccccc5)CC[C@]43C)[C@@]2(C)C[C@@H](OC(C)=O)[C@@H]1OC(C)=O` (stereo not given in full), the growth is 42.3%. Next, `O=C(CSc1nnc(-c2c[nH]c3ccccc23)n1-c1ccccc1)Nc1ccc(C(=O)/C=C/c2cccc([N+](=O)[O-])c2)cc1`: 62.7%; `C/C(=C\c1ccc(O)cc1O)c1ccc2ccc(O)cc2[o+]1`: 61.4%. Turning to `CCCCOc1ccc(Nc2nc3ccccc3nc2Nc2ccc(OCCCC)cc2)cc1`, the growth was 106%.

Regarding `Nc1nc(Nc2ccc(Cl)cc2)nn1Cc1cccc(Br)c1`, the growth was 5.71% (active). Next, `COc1ccc(/C=N/N=C(\C)c2ccc3c(c2)Nc2ccccc2S3)cc1O`: 51.2%; `O=C(CSc1nnc(-c2c[nH]c3ccccc23)n1-c1ccccc1)c1ccc(Br)cc1`: 31.7%; `COC(=O)c1c(C(=O)OC)c2n(c1C)[C@@H]([C@@H](C)[C@H]1CC[C@H]3[C@@H]4CCC5=CC(=O)CC[C@]5(C)[C@H]4CC[C@]13C)SC2`: 45%.

In the case of `COc1ccc(C(=O)/C=C/c2cc(C(F)(F)F)cc(C(F)(F)F)c2)cc1S(N)(=O)=O`, the growth was -98.3% (active). With `CCCn1c(O)c(N=Nc2nc(-c3cc4ccccc4oc3=O)cs2)c2cc(Br)ccc21`, the growth was 99.1%. Next, `CC(=O)Oc1ccccc1C(=O)Oc1ccc(C(=O)/C=C/c2ccncc2)cc1`: -14% (active); `CC(=O)C1=C(C)NC(SCC(=O)Nc2ccc(S(=O)(=O)Nc3cc(C)on3)cc2)=NC1c1ccccc1` (stereo not given): 112%; `COc1cc2c3c(n(CCCn4ccnc4)c(=O)c2cc1OC)-c1nc2c(cc1C3=O)OCO2`: 72.2%. Consider `O=S(=O)(Nc1ncccn1)c1ccc(-n2c(-c3ccc(Br)cc3)nc(-c3ccccc3)c2-c2ccccc2)cc1`, for which the growth was 39.7%. As for `COc1ccc(-c2cc(C(=O)N=Nc3c(O)[nH]c4ccc(Br)cc34)c3ccccc3n2)cc1`, the growth is 23.4%. Next, `CCOC(=O)CNC(=O)CN(Cc1ccccc1)C(=O)[C@@]1(C)CCC[C@]2(C)[C@H]3CC4C(C(C)C)=C[C@]3(CC[C@H]21)[C@@H]1C(=O)CCC(=O)[C@H]41`: 37.8%. Next, `CC1(c2ccccc2)NC(=O)N(CC(=O)Nc2ccc(C(=O)/C=C/C=C/c3ccccc3)cc2)C1=O` (stereo not given): 87.2%; `O=c1c2ccccc2nc(COc2ccccc2)n1/N=C/c1ccc(F)cc1`: 104%; `COc1ccc(-c2cc(-c3cc(C(=O)c4ccccc4)n4ccc(C)cc34)nc(N)c2C#N)cc1`: 80.9%. Next, `COc1cc(C2CC(c3ccc(C)cc3)=Nc3c(N)nc(N)nc3N2)ccc1Oc1nc(Nc2ccc(F)cc2)nc(N(C)C)n1` (stereo not given): 29.9%; `O=C(Nc1cccc(C(F)(F)F)c1)c1cncc(C#Cc2cnc3ccc(N4CCOCC4)nn23)c1`: -4.89% (active); `CC(=O)Nc1ccc(-c2cn(-c3cccc(C(=O)Nc4ccc(F)c(C(F)(F)F)c4)c3)nn2)cn1`: 62%. As to `CN(C(=O)c1ccc(C(F)(F)F)cc1C(F)(F)F)c1sc2c(c1C#N)CCC(=O)C2`, the growth is 94.4%. As for `C#CCNC(=O)CCC(=O)OC[C@]12CC[C@@H](C(=C)C)[C@@H]1C1CC[C@@H]3[C@@]4(C)CCCNC(C)(C)[C@@H]4CC[C@@]3(C)[C@]1(C)CC2` (stereo not given in full), the growth was -99.1% (active). Next, `COc1ccc2[nH]cc(/C=N/Nc3ccc(Br)cn3)c2c1`: 10.2%; `[2H]C([2H])([2H])Oc1ccc2ncc(C#Cc3cncc(C(=O)Nc4ccc(CN5CCN(C)CC5)c(C(F)(F)F)c4)c3)n2n1`: -84.8% (active); `COc1ccc(CN2[C@H](C(=O)NCc3ccc(C(=O)NO)cc3)Cc3c([nH]c4ccccc34)[C@H]2C2CC2)cc1`: 33%. Next, `O=c1cc(-c2ccccc2)oc2cc(OCCCCNCc3ccccc3)cc(O)c12`: -96.7% (active); `O=c1[nH]c2ccccc2cc1CSc1ccc(Nc2nccc(-c3ccc(C(F)(F)F)cc3)n2)cc1`: 48.1%; `CN(C)c1ccc(/C=C/c2nc3ccccc3c(=O)n2CC(=O)Nc2ccccc2)cc1`: 58.2%. Next, `Cc1ccc(-c2nc(Nc3ccc(C)c(S(N)(=O)=O)c3)c3ccccc3n2)cc1`: 49.5%.
